Here are results for 40 compounds from PubChem BioAssay (Tox21).

Records with an inconclusive call do not appear. A call without a number means that no potency is given here. The source made the active and inactive calls. Calls come from the whole dose curve; as a rule, active = well fitted cell-killing curve with a large enough effect in the repeat runs; inconclusive = weak or mixed curves; inactive = flat fitted curve, though single readings scatter.
Potency is the fitted concentration of half-maximal effect.

The nature of this test: qHTS assay to identify small molecule antagonists of the estrogen related receptor (ERR) signaling pathway - cell viability counter screen (AID 1224818). Particulars: ERR reporter cell line viability counter screen; series mostly up to 46.1 µM. From the text: National Center for Advancing Translational Sciences [NCATS]
NIH Chemical Genomics Center [NCGC]
U.S. Environmental Protection Agency [EPA]
National Institutes of Environmental Health Sciences [NIEHS]
National Toxicology Program [NTP]
U.S. Food and Drug Administration [FDA]
Estrogen related receptors (ERRs), the first orphan nuclear receptors discovered, play an important role in the control of cellular energy metabolism. ERRs are required for high-energy production in response to the environmental challenges. ERR-alpha was also identified as an adverse marker for breast cancer progression; ERR-alpha-positive tumors have a poor prognosis. To screen and to identify environmental compounds that perturb the ERR signaling pathways could provide valuable information for potential therapeutic or preventive measures in the treatment of metabolic disease. To differentiate true ERR antagonists or agonist from cytotoxic substances, the assay is multiplexed with cell viability assay.
Tox21 Assay Protocol Summary:
The ERR cells were dispensed at 2,000 cells/5 ul/well in 1536-well white plates using a Multidrop dispenser. After the assay plates were incubated at a 37 C/5% CO2 incubator for 6 hours, 23 nL of compounds dissolved in DMSO, positive and negative controls or DMSO only was transferred to the assay plate by a pin tool. The plates were incubated at 37 C for 17.5 hours. 1 ul/well of CellTiter-Fluor reagent was added into the assay plates using a Flying Reagent Dispenser. After 30 min incubation at 37 C/5% CO2, the fluorescence intensity in the plates was measured using a ViewLux plate reader.
Background: Quantitative high-throughput screening tests each substance at several concentrations.
`CCOC(=O)C1=C(O)C(=O)N(Cc2ccccc2)C1`: the Potency result is “inactive”.

For the compound `CC(=O)N[C@H](C(=O)O)C(C)(C)SN=O`, the Potency result was “inactive”.

In the case of `CN(C)C(=O)/N=N/C(=O)N(C)C`, the Potency entry was “inactive”.

In the case of `C=CC1(C)CC(=O)C2(O)C(C)(O1)C(OC(C)=O)C(O)C1C(C)(C)CCC(O)C12C` (stereo not given), the Potency entry is “inactive”.

As to `CCCCS(=N)(=O)CC[C@H](N)C(=O)O` (stereo not given in full), the Potency entry is “inactive”.

With `COCc1nc2c([nH]1)c(=O)n(C)c(=O)n2CC(C)C`, the Potency entry is “inactive”.

As to `C[C@@H](NCCc1ccc(O)cc1)[C@@H](O)c1ccc(O)cc1`, the Potency result was “inactive”.

With `COCCOc1cc2nc[nH]c(=O)c2cc1OCCOC`, the Potency entry was “inactive”.

`Cn1c(=O)c2c(nc(/C=C/c3cccc(Cl)c3)n2C)n(C)c1=O`: the Potency result was “inactive”.

As to `COc1cc2nc(N3CCCN(C)CC3)nc(NC3CCN(Cc4ccccc4)CC3)c2cc1OC`, the Potency is 24.6 µM (active).

`Nc1ccn([C@H]2O[C@H](CO)[C@@H](O)C2(F)F)c(=O)n1`: the Potency entry was “inactive”.

With `CC1(C)CCC2=C(O1)c1ccccc1C(=O)C2=O`, the Potency was 16.8 µM (active).

Regarding `O=C1OC(=O)C2C3CCC(O3)C12` (stereo not given), the Potency entry was “inactive”.

`C[N+](C)(C)CC=O`: the Potency entry is “inactive”.

As to `CC(=O)N[C@@H](Cc1c[nH]c2ccccc12)C(=O)OCc1cc(C(F)(F)F)cc(C(F)(F)F)c1`, the Potency entry was “inactive”.

For the compound `C=CC[C@H](N)C(=O)O`, the Potency entry was “inactive”.

For the compound `COc1cc2c(CCNC(C)=O)c[nH]c2cc1O`, the Potency entry was “inactive”.

Consider `NOCC(=O)O`, for which the Potency entry is “inactive”.

As for `N.N.O=C(O)C1(C(=O)O)CCC1.[Pt+2]`, the Potency entry was “inactive”.

For the compound `O=c1ccc2c(OCCCCc3ccccc3)c3ccoc3cc2o1`, the Potency result is “inactive”.

Regarding `N=c1ccn2c(n1)O[C@H]1C(O)[C@@H](CO)O[C@H]12` (stereo not given in full), the Potency entry was “inactive”.

Take `O=c1cc(-c2ccccc2)oc2c(O)c(O)ccc12`: the Potency result is “inactive”.

With `CN=c1nc(-c2ccccc2)n(-c2ccccc2)s1`, the Potency entry is “inactive”.

For `COc1ccc2c(c1)c(CC(=O)O)c(C)n2C(=O)c1ccccc1`, the Potency entry is “inactive”.

In the case of `COC1(C2=NCCN2)COc2ccccc2O1` (stereo not given), the Potency result was “inactive”.

`N=c1c[n+](N2CCOCC2)[n-]o1`: the Potency entry is “inactive”.

For `OC1(c2ccc(Cl)cc2)CCN(Cc2c[nH]c3ccccc23)CC1`, the Potency entry was “inactive”.

Consider `CN1C2CCC1CC(OC(=O)c1c[nH]c3ccccc13)C2` (stereo not given), for which the Potency entry is “inactive”.

Turning to `O=[N+]([O-])c1ccc(CNc2nc(NCc3cccc(C(F)(F)F)c3)nc3nc[nH]c23)cc1`, the Potency result was “inactive”.

For the compound `O=C1NC(=O)/C(=C/c2ccc(-c3ccc(F)cc3O)o2)S1`, the Potency result was “inactive”.

For the compound `c1ccc2c(c1)CCC[C@H]2Nc1nc2ccccc2[nH]1`, the Potency result was “inactive”.

`O=C(OCCN1CCOCC1)C1(c2ccccc2)CCCCC1`: the Potency result was “inactive”.

As to `C[C@H](O)C(=O)C1=Nc2c(nc(N)[nH]c2=O)NC1`, the Potency entry was “inactive”.

As for `NC/C=C\C(=O)O`, the Potency entry is “inactive”.

Regarding `N[C@H](CO)C(=O)O`, the Potency entry was “inactive”.

Regarding `CC(N)(Cc1ccc(O)cc1)C(=O)O` (stereo not given), the Potency entry is “inactive”.

Take `O=C1/C(=C/c2ccsc2)CC/C1=C\c1cccs1`: the Potency result was “inactive”.

In the case of `CCNC(=O)[C@H]1O[C@@H](n2cnc3c(N)nc(NCCc4ccc(CCC(=O)O)cc4)nc32)[C@H](O)C1O` (stereo not given in full), the Potency entry was “inactive”.

As to `N#C/C(=C\c1ccc(O)c(O)c1)C(=O)NCCc1ccccc1`, the Potency result was “inactive”.

Consider `COc1cccc(C(=O)NCCN2CCN(c3ccc(Cl)cc3)CC2)c1`, for which the Potency entry was “inactive”.
